Laboratory results reported in PubChem BioAssay AID651815 (National Center for Advancing Translational Sciences (NCATS), 2012).
Where “and” joins values, the source holds several entries; their conditions need not be identical. Identical values can stand only once. In all, about 2,100 compounds went through this assay and about 1,100 (52%) were called active. Not shown: some 29% with an inconclusive outcome. Calls follow the shape of the dose curve; as a rule, active = well fitted inhibition curve with a large enough effect; inconclusive = small, poorly fitted or top-dose-only effect; inactive = no such curve, though single readings can be large or run the other way. So high a share suggests a set chosen from earlier hits. The list shows a part of the results.

Target: DNA dC->dU-editing enzyme APOBEC-3F (Homo sapiens) (UniProt Q8IUX4)
Sequence (Q8IUX4 whole entry, looked up): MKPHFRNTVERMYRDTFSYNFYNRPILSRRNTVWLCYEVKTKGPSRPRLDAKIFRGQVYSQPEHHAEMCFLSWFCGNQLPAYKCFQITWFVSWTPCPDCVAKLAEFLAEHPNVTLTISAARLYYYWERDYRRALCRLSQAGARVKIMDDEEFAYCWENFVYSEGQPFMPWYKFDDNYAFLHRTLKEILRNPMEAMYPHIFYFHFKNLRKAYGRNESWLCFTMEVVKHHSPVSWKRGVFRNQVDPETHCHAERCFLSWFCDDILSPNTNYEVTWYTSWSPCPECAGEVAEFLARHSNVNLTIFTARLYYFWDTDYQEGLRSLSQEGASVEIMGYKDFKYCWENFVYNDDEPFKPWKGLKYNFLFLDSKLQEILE
Assay: qHTS for inhibitors of Vif-A3F interactions: Cherry picks counterscreen; also: nearly all actives have a fitted effect of over 65% in size
Conditions: HeLa A3F-eYFP/Vif cells, eYFP fluorescence, 24 h; series mostly up to 46.1 µM
Summary of the method: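 Rescue of Vif-driven A3F-eYFP degradation read as cellular eYFP fluorescence after 24 h compound exposure (several concentrations) in stable HeLa cells; MG132 (2 mM stock) as positive control.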
Potency is read from the fitted curve at half-maximal effect.

Row | SMILES | Potency
1 | CCCCN1C(=O)/C(=C2/Sc3ccccc3N2C)S/C1=N\c1ncn[nH]1 | 20.6 µM (active)
2 | CN1/C(=C\C=C(/C#N)C(=O)Nc2ccc(Cl)cc2)C(C)(C)c2ccccc21 | 5.59 µM (active)
3 | CC1(C)Cc2nc3sc4c(=O)n(CC(=O)NCc5ccccc5)cnc4c3cc2CO1 | 2.23 µM (active)
4 | COc1ccc(/C=C2\Oc3cc(OC(=O)N4CCOCC4)ccc3C2=O)c(OC)c1 | inactive
5 | O=C(NCc1cccnc1)c1cccc(NS(=O)(=O)c2ccc(Br)cc2)c1 | 6.27 µM (active)
6 | Cc1cccc(CSc2cccc3cccnc23)c1 | inactive
7 | COC(=O)c1ccc(NC(=O)CC2Nc3cc(C)c(C)cc3NC2=O)cc1 (centres undefined) | 9.2 µM (active)
8 | CCCN1CCc2c(sc(NC(=O)c3ccc(S(=O)(=O)N(C)c4ccccc4)cc3)c2C(=O)NC)C1 | 18.4 µM (active)
9 | Cc1cccc2cc3c(N)c(C(=O)N4CCCc5ccccc54)sc3nc12 | 20.6 µM (active)
10 | COc1ccccc1OCC(=O)NNC(=O)Nc1ccc(Cl)cc1 | 15.8 µM (active)
11 | CCN(CC)c1nc(C=Cc2ccc(N(C)C)cc2)c2nccnc2n1 | 0.58 µM (active)
12 | CN(C)c1ccc(/C=C/c2ccnc3ccc(N)cc23)cc1 | 23.1 µM (active)
13 | Cc1ccc(N2C(=O)[C@@H]3[C@H](C2=O)[C@H]2C=C(C(=O)c4ccccc4)C=CN2[C@@H]3C(=O)c2ccc(Cl)cc2)cc1 | inactive
14 | CN(C)c1ccc(/C=C(\C#N)C(=O)Nc2nc3c(s2)CCN(Cc2ccccc2)C3)cc1 | 0.396 µM (active)
15 | C(=C\c1c[nH]c2ccccc12)/c1ccc2ccccc2n1 | 18.4 µM (active)
16 | CCc1ccc(/C=N/NC(=O)c2cc(-c3ccncc3)nc3ccccc23)s1 | 4.98 µM (active)
17 | c1ccc(-c2cnn3c(-c4ccccc4)c(-c4ccccc4)nc3n2)cc1 | 0.461 µM (active)
18 | CCCn1nnc(NC(=S)NC(=O)c2ccccc2OC)n1 | inactive
19 | CCN(CC)c1nc2ccccc2nc1C(C#N)C(=O)NCCc1ccccc1 (centres undefined) | 7.31 µM (active)
20 | COc1ccc(S(=O)(=O)Nc2cccc3ccccc23)cc1 | 10.3 µM (active)
21 | Fc1ccccc1Nc1nc2ccccc2n2nnnc12 | 14.6 µM (active)
22 | COc1ccc2ccccc2c1C1NC(=O)c2ccccc2N1 (centres undefined) | 4.98 µM (active)
23 | Nc1c(C(=O)N/N=C/c2cccnc2)oc2nc(-c3ccccc3)cc(-c3ccco3)c12 | 4.11 µM (active)
24 | O=C(N/N=C/c1ccc2c(c1)OCO2)c1cc(-c2ccncc2)nc2ccccc12 | 6.27 µM (active)

Row | SMILES | Potency
25 | CNCC(O)Cn1c2c(c3ccccc31)CCCC2 (centres undefined) | inactive
26 | CCS(=O)(=O)N1N=C(c2ccc(C)cc2)CC1c1cc2ccc(OC)cc2nc1Cl (centres undefined) | inactive
27 | Cc1cc(/C=C2\NC(=S)N(C)C2=O)ccc1N1CCCC1 | 2.5 µM (active)
28 | CCn1c(SCC(=O)Nc2cccc(O)c2)nc2c1c(=O)n(C)c(=O)n2C | inactive
29 | S=C(NN=Cc1ccccn1)Nc1ccccn1 | inactive
30 | O=[N+]([O-])c1cc(O)c2ncccc2c1 | inactive
31 | COc1ccc(C2C(C#N)=C(N)Oc3cc(N)ccc32)cc1OC (centres undefined) | 12.5 µM (active)
32 | CCOC(=O)c1c(-c2ccc(OC)cc2)csc1/N=C/C1C(=O)CCCC1=O | inactive
33 | C(=C/c1nccc2c1[nH]c1ccccc12)/c1ccc2c(c1)OCO2 | inactive
34 | O=C1c2cccc3c([N+](=O)[O-])ccc(c23)C(=O)N1c1ccccn1 | inactive
35 | Cc1cc(N2CCN(c3ccc([N+](=O)[O-])c4cccnc34)CC2)c2ccccc2n1 | 20.6 µM (active)
36 | CCCCOc1ccc2c(c1)/C(=C(\C(Cl)=C(Cl)Cl)[N+](=O)[O-])N2 | inactive
37 | COc1ccc(C2C(C#N)=C(N)Oc3c2ccc2cccnc32)cc1OC (centres undefined) | 3.53 µM (active)
38 | Cc1ccccc1NC(=O)CSC1=C(C#N)C(c2ccsc2)CC(=O)N1 (centres undefined) | inactive
39 | CCOC(=O)c1ccc(NC(=S)NC(=O)C2CCCC2)cc1 | inactive
40 | CCC(C)Sc1cccc(-c2nc3cc(C)ccn3c2NC2CCCCC2)c1 (centres undefined) | inactive
41 | COc1ccc(CN2C(=O)C(C)Nc3ncnc(N4CCc5ccccc5C4)c32)cc1 (centres undefined) | 2.8 µM (active)
42 | CCCOc1ccc2cc(C(=O)NCc3ccccc3)c(=O)oc2c1 | inactive
43 | CCCc1nc2c(C)cc(Br)cn2c1Cc1ccccc1 | inactive
44 | Nc1c(C(=O)c2ccccc2)sc2snc(SCC(=O)c3ccccc3)c12 | 15.8 µM (active)
45 | CCc1cccc2c(C(O)c3c[nH]c4ccccc34)c[nH]c12 (centres undefined) | 20.6 µM (active)
46 | c1ccc2c(c1)nc(NCC1CCCO1)c1nnnn12 (centres undefined) | 18.4 µM (active)
47 | COc1cccc(-c2cnc3c(NC=O)cc(-c4cc(OC)c(OC)c(OC)c4)cn23)c1 | 15.8 µM (active)
48 | O=C(CSc1n[nH]c(-c2ccccn2)n1)Nc1ccc(Cl)cc1 | inactive

Row | SMILES | Potency
49 | CN(C)/C=N/C1=C(C#N)C(c2cccs2)c2ccc3ccccc3c2O1 (centres undefined) | 4.98 µM (active)
50 | O=C(NNC1=Nc2cccc3cccc1c23)c1ccc(Br)cc1 | 23.1 µM (active)
51 | S=C(Nc1ccccc1)N1CCn2c1nc1ccccc12 | inactive
52 | C/C(=N/N=C(\C)c1ccccc1O)c1ccccc1O | 18.4 µM (active)
53 | COc1ccc(C(=O)/C=C/Nc2ccc([N+](=O)[O-])cc2C)c(OC)c1 | 18.4 µM (active)
54 | Cc1cc(N2CCCC2)ccc1/C=C1\NC(=S)N(C)C1=O | 2.91 µM (active)
55 | O=C(NC1CC1)c1cccc2c1C(=O)c1ccc(N3CCC(Cc4ccccc4)CC3)cc1S2(=O)=O | 18.4 µM (active)
56 | Nc1c(C(=O)c2ccccc2)sc2nsc(SCCN3CCCC3)c12 | 14 µM (active)
57 | COc1cc(/C=C/C(=O)c2ccc3c(c2)OCCO3)cc(Br)c1OCC(=O)N(C)C | 14 µM (active)
58 | COc1ccccc1-c1cc(C(=O)NN)[nH]n1 | inactive
59 | CCCN1C(=O)/C(=C/C=C2\N(CC)c3ccccc3C2(C)C)SC1=S | 4.44 µM (active)
60 | Cc1cc(C)c[n+](-c2nc3ccccc3nc2[N-]S(=O)(=O)c2ccc(Br)s2)c1 | 9.2 µM (active)
61 | CCC(=O)NC(c1ccc(OC)cc1)c1c(O)ccc2ccccc12 (centres undefined) | 6.27 µM (active)
62 | COc1ccc2nc(NC(=S)NC(=O)c3ccco3)sc2c1 | inactive
63 | CC(=O)c1c(C)[nH]c(C(=O)Nc2ccc(Cl)cc2F)c1C | inactive
64 | CCOc1cc(/C=C2\CN(C)C/C(=C\c3ccc(O)c(OCC)c3)C2=O)ccc1O | 2.5 µM (active)
65 | O=C(c1ccc(CS(=O)c2ccccc2Cl)o1)N1CCN(c2ccccc2F)CC1 (centres undefined) | 1.84 µM (active)
66 | COc1ccc(N/C=C/C(=O)c2cc(OC)c(OC)c(OC)c2)cc1 | 0.498 µM (active)
67 | OCC[n+]1ccc(/C=C/c2c[nH]c3ccccc23)cc1 | 5.8 µM (active)
68 | N#Cc1sc2nc(-c3cccs3)cc(-c3ccc(Cl)cc3)c2c1N | 12.5 µM (active)
69 | O=C(O)c1ccccc1/C=N/Nc1ccc(S(=O)(=O)N2CCOCC2)cc1[N+](=O)[O-] | inactive
70 | CN1C2CCC1/C(=C\c1ccccc1)C(=O)/C2=C\c1ccccc1 | 15.8 µM (active)
71 | CC#Cc1cc2c(cc1O)CCC1C2CCC2(C)C(O)CCC12 (centres undefined) | 5.59 µM (active)
72 | CCOC1=C/C(=C/c2c(N)n3nc(-c4ccccc4)sc3nc2=O)C=CC1=O | inactive

Row | SMILES | Potency
73 | COc1ccc2[nH]c3c(c2c1)CCNC3c1ccc([N+](=O)[O-])o1 (centres undefined) | 18.4 µM (active)
74 | CCn1c(SCC(=O)c2c[nH]c3ccccc23)nnc1-c1cccs1 | 18.4 µM (active)
75 | COc1ccc(C(=O)c2ccc(OC)c(OC)c2OC)cc1 | 6.27 µM (active)
76 | COc1ccc(-n2c(O)c(/C=N/NS(=O)(=O)c3ccc(C)cc3)c3ccccc3c2=O)cc1OC | 18.4 µM (active)
77 | O=S(=O)([N-]c1nc2ccccc2nc1-[n+]1ccc(-c2ccncc2)cc1)c1ccccc1 | 18.4 µM (active)
78 | Nc1nc2n[nH]nc2c(=O)[nH]1 | 9.2 µM (active) and 3.96 µM (active)
79 | C=CCNC(=S)N/N=C(\C)c1ccc(OC)cc1 | inactive
80 | FC(F)(F)c1ccccc1NC(=S)NN=C1CCCCCC1 | inactive
81 | O=C1CC(c2cc(F)ccc2F)c2cc3c(cc2N1)CCC3 (centres undefined) | 3.14 µM (active)
82 | CCNC(=S)N/N=C(\C)c1ccc(N2CCOCC2)cc1 | inactive
83 | CCOC(=O)/C(C#N)=C\C=C1C=CN(C)C=C1 | inactive
84 | COc1cc(-c2cnc3c(NC(C)=O)cc(-c4ccccc4CN(C)C)cn23)cc(OC)c1OC | 12.5 µM (active)
85 | Cc1ccc2nc3sc(C(=O)N4CCCc5ccccc54)c(N)c3cc2c1 | 12.5 µM (active)
86 | Cc1cccc(N2CCN(Cc3cn(C)nc3-c3ccccc3F)CC2)n1 | 6.27 µM (active)
87 | COc1ccc(-c2csc(NC(=S)NC(=O)/C=C/c3ccco3)n2)cc1Br | 6.27 µM (active)
88 | Cc1cccc(C)c1NC(=S)NC(C)CCc1ccccc1 (centres undefined) | inactive
89 | Cc1ccc(-c2ccc(/C=N/NC(N)=S)o2)cc1 | inactive
90 | NN=C1c2ccccc2C(=O)C1C(=O)C(c1ccccc1)c1ccccc1 (centres undefined) | 12.5 µM (active)
91 | Cc1ccnc(NC(=S)NC(=O)/C=C/c2ccco2)c1 | 11.2 µM (active)
92 | COc1ccc(-c2cnnc(N/N=C/c3ccc(O)c(OC)c3)n2)cc1 | 9.94 µM (active)
93 | CN(C)c1ccc(/C=C/c2nc3ccccc3c(=O)n2CCO)cc1 | 23.1 µM (active)
94 | COc1ccc(N=Cc2oc3ccc4ccccc4c3c2O)cc1 | 9.2 µM (active)
